We go through 61 compounds from PubChem BioAssay AID577 (University of Pittsburgh Molecular Library Screening Center, 2007).

About 120 (0.18%) of roughly 65,000 compounds were called active. No stated cut-off is given here; in the data, active means z-score below about -3; inactive means the rest. This excerpt belongs to a sample that is enriched for actives.

The assay deals with Genome polyprotein (West Nile virus) (UniProt P06935). The assay is described as follows: inhibitors of WNV NS2B-NS3 protease, primary screen, biochemical, fluorogenic substrate (AID 577). The note with it: fluorogenic substrate Ex360/Em465, active compounds read low.
Genome polyprotein (West Nile virus), sequence (P06935 1371-1501 limits assumed): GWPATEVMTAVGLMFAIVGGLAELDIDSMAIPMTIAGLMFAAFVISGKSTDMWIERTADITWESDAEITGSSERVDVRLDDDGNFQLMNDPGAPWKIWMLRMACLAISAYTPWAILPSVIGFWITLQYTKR
Genome polyprotein (West Nile virus), sequence (P06935 1502-1679 limits assumed): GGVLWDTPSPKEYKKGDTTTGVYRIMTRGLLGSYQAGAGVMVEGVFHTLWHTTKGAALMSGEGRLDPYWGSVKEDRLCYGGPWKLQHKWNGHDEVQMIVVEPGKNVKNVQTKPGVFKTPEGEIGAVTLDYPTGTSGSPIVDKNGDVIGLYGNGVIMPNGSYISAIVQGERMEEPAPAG
`O=C1Nc2ccccc2C12Nc1ccccc1S2` (stereo unspecified): the z-score is -0.84 (inactive).

In the case of `CCC(C)n1[nH]c(=O)c2c(C)cc(C)nc21` (stereo unspecified), the z-score is 0.11 (inactive). Turning to `c1ccc(CCC2=NCCn3cccc32)cc1`, the z-score is -0.03 (inactive).

`COc1ccccc1CNC(=O)CCn1c(=O)sc2ccccc21`: the z-score was 0.34 (inactive). To `O=C(COc1ccc(Cl)cc1)Nc1ccccc1CO` belongs 1.62 (inactive). `Cc1ccc(CNC(=O)CCCNC(=O)c2ccc(Cl)cc2)n1C`: the z-score was 0.2 (inactive). The same measure for `CC(=O)Oc1ccc2c(C)c(CC(C)O)c(=O)oc2c1` (stereo unspecified): 5.37 (inactive); for `COc1ccc(CCN=C2SCC(=O)N2C)cc1OC`: -0.84 (inactive). The same measure for `Cn1c(=O)[nH]c(=O)c2c1nc(NCCCn1ccnc1)n2Cc1cccc(Br)c1`: -0.12 (inactive); for `CCN(CC(=O)NC(C)C)C(=O)CCNC(=O)c1ccc(Cl)cc1`: -3.81 (active); for `O=C(Nc1ccccc1N1CCCCC1)c1cccc(F)c1`: 0.74 (inactive). The same measure for `Cc1ccccc1N1CC(c2nc3ccccc3[nH]2)CC1=O` (stereo unspecified): 1.22 (inactive); for `COC(=O)c1ccccc1NC(=O)CSc1ccccn1`: -0.33 (inactive); for `O=C1CC(Cc2ccccc2)C(=O)N1c1ccc(Cl)cn1` (stereo unspecified): -1.5 (inactive). Regarding `O=S(=O)(CCc1nc2ccccc2o1)c1ccc(Cl)cc1`, the z-score is 0.84 (inactive). The same measure for `O=C(Cn1cnc2c(nnn2-c2ccccc2)c1=O)N1CCC(Cc2ccccc2)CC1`: 2.2 (inactive). For `CS(=O)(=O)c1ccc2nc(NC(=O)C3CCCCC3)sc2c1`, the z-score is -0.5 (inactive). The same measure for `Cc1ccc(C(C(=O)NC2CCCC2)N(Cc2ccco2)C(=O)CCC(=O)Nc2ccccn2)cc1` (stereo unspecified): 0.98 (inactive). The same measure for `CCOc1ccc(NC(=O)Nc2cc(C)on2)cc1`: 0.95 (inactive); for `Cc1ccc(NC(=O)C2CC(c3ccc(F)cc3)=NO2)cc1` (stereo unspecified): -0.46 (inactive). For the compound `Cc1ccc(F)cc1NC(=O)c1cccc(N(C)C)c1`, the z-score is -0.19 (inactive). Consider `CCCS(=O)(=O)N1CCCC(C(=O)N2CCN(c3ccccc3)CC2)C1` (stereo unspecified), for which the z-score was 0.81 (inactive).

On to `CCOc1ccc(-c2nnc(-c3ccco3)o2)cc1`, for which the z-score is -0.08 (inactive). As for `Cn1c(NC(=O)c2ccco2)c(-c2ccccc2Cl)c(=O)c2ccccc21`, the z-score is -0.04 (inactive). `CC(=O)N(Cc1cccs1)C1CCOC(C)(C)C1` (stereo unspecified): the z-score was 0.1 (inactive). As to `CCn1cc(C(=O)NCc2ccc(OC)cc2OC)c(=O)c2ccc(C)nc21`, the z-score is 0.31 (inactive). To `O=C(NCc1cn2ccsc2n1)Nc1ccc(Cl)cc1` belongs -0.25 (inactive). For the compound `O=C(NCc1ccco1)C1CCCN(S(=O)(=O)c2cnc[nH]2)C1` (stereo unspecified), the z-score is 0.15 (inactive).

On to `O=C(CC1N=C2c3ccccc3N=C(SCc3ccccc3Cl)N2C1=O)NCc1ccco1` (stereo unspecified), for which the z-score is 1.46 (inactive).

Take `Brc1cnc(N2CCCC2)nc1N1CCCCC1`: the z-score is -0.6 (inactive). To `Cc1cccc2nc(CNc3ccc(F)cc3)cn12` belongs -0.49 (inactive); to `COc1ccccc1N=C1SC(C)CN1C(=O)C1CCC1` (stereo unspecified), -0.3 (inactive).

Take `CCCCc1nc2ccccc2c(NC(=O)CN2CCN(C)CC2)c1CCC`: the z-score is -1.27 (inactive). The same measure for `CC(C)n1c(C(O)c2ccccc2)nc2ccccc21` (stereo unspecified): -1.05 (inactive); for `O=C(CC1(O)C(=O)N(CN2CCOCC2)c2ccccc21)c1ccccc1` (stereo unspecified): 2.57 (inactive). In the case of `O.O.O.O=S(=O)([O-])OC[C@H]1O[C@@H](O[C@]2(COS(=O)(=O)[O-])O[C@H](OS(=O)(=O)[O-])[C@@H](OS(=O)(=O)[O-])[C@@H]2OS(=O)(=O)[O-])[C@H](OS(=O)(=O)[O-])[C@@H](OS(=O)(=O)[O-])[C@@H]1OS(=O)(=O)[O-].[Al]`, the z-score was -0.72 (inactive). To `CN(C)c1nc(N)nc(CSc2nnnn2-c2cccc3ccccc23)n1` belongs -0.13 (inactive).

Turning to `Cc1cc2cc(CN(Cc3cccs3)Cc3nnnn3CC3CCCO3)c(=O)[nH]c2cc1C` (stereo unspecified), the z-score was -0.04 (inactive). As for `CCOC(=O)c1cnc(-n2nc(C)cc2C)nc1-n1nc(C)cc1C`, the z-score was 0.5 (inactive). To `CN1CCN(C(=O)c2ccc(NS(=O)(=O)c3ccccc3)cc2)CC1` belongs 0.73 (inactive). The same measure for `Cc1nn(Cc2ccccc2)c(Cl)c1C(=O)OC1CCOC1=O` (stereo unspecified): 0.09 (inactive); for `Cc1cc2nc(-c3ccc(NC(=O)c4cccnc4)cc3)oc2cc1C`: -0.13 (inactive). The same measure for `Cn1cccc1Cc1nnc(SCC(=O)NCCc2ccccc2)n1-c1ccc(F)cc1`: -0.68 (inactive); for `O=C(Nc1cccc(Cl)c1)OCc1ccccn1`: 0.46 (inactive); for `COc1ccc(S(=O)(=O)N2CCN(c3ncnc4c(-c5ccccc5)nsc34)CC2)cc1`: -0.64 (inactive). In the case of `CC(C)Cn1c(CN(Cc2ccccc2)Cc2ccccc2)nc2c1c(=O)n(C)c(=O)n2C`, the z-score was 0.14 (inactive). Turning to `CC(C)(C)c1ccc(C(=O)NCCC(=O)NCc2ccco2)cc1`, the z-score was 0.25 (inactive). The same measure for `O=C(Cn1c(-c2ccccn2)nc2ccccc21)NCCN1CCOCC1`: 0.41 (inactive). For the compound `CCOc1ccccc1NC(=O)c1cc(S(=O)(=O)N2CCC3(CC2)OCCO3)ccc1F`, the z-score was -0.89 (inactive).

As for `CC(=O)N1CC2(C)CN(C(C)=O)CC(C)(C1)C2=O`, the z-score was -0.17 (inactive). To `Cc1ccc2c(c1)NCC(C(=O)NC1CCC(C)CC1)O2` (stereo unspecified) belongs 0.12 (inactive). To `O=C(c1ccccc1)c1cccn1CC(=O)N1CCN(c2ccc(F)cc2)CC1` belongs -1.05 (inactive); to `O=C(O)C1CC(=O)N(Cc2cccnc2)C1` (stereo unspecified), -0.77 (inactive); to `CC(=O)N1C(=O)C2(Nc3ccccc3N2)c2ccccc21`, -0.34 (inactive). To `O=C(COc1ncnc2ccccc12)NC(=O)NCc1ccccc1` belongs 0.88 (inactive); to `CC(=O)N1CSCC1C(=O)O` (stereo unspecified), -5.15 (active).

On to `CCOCC(=O)NCc1ccc2c(c1)cc(C)n2C`, for which the z-score is -0.69 (inactive).

Turning to `CCc1nc2oc3ccccc3c(=O)c2c(=O)n1Cc1ccc(OC)cc1`, the z-score was -0.51 (inactive). Take `CCCn1c(=O)c2[nH]c(C3CCCC3)nc2n(CCC)c1=O`: the z-score is 0.05 (inactive). To `O=C(CSC1=Nc2ccccc2C2=NC(c3ccccc3)C(=O)N12)NCC1CCCO1` (stereo unspecified) belongs -0.94 (inactive). To `Cc1noc(C)c1S(=O)(=O)NCCc1ccc(S(N)(=O)=O)cc1` belongs -0.09 (inactive).
